# Experimental data: PubChem BioAssay AID1645838 (ICCB-Longwood Screening Facility, Harvard Medical School, 2021)
# About 100 (5%) of roughly 2,000 compounds were called active. No stated cut-off is given here; in the data, active means z-score above about 2; inactive means the rest. Many of the other results were omitted from the sample, so actives are more common in it than they were.
# Assay: modulators of mitochondrial supercomplex assembly, cell-based, luminescence, Hoechst nuclei count (AID 1645838);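 further: control cybrid cells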
# Settings: Cells, luminescence/Hoechst cell count ratio, supercomplex reporter; for z-score: stronger effect = higher value; for cell count: measured here: cell number, Hoechst nuclei count
# [1] = library stock concentration (final well concentration not given) 80 uM
# [2] = library stock concentration (final well concentration not given) 400 uM
# [3] = library stock concentration (final well concentration not given) 2 mM
# [4] = library stock concentration (final well concentration not given) 10 mM
# [5] = library stock concentration (final well concentration not given) 46 uM
# [6] = library stock concentration (final well concentration not given) 278 uM
# [7] = library stock concentration (final well concentration not given) 1.67 mM
smiles,measurement,setting,value
CC(OC1OCCN(Cc2n[nH]c(=O)[nH]2)C1c1ccc(F)cc1)c1cc(C(F)(F)F)cc(C(F)(F)F)c1 (stereo unspecified),z-score,[1],-0.483 (inactive)
same,z-score,[2],-0.157 (inactive)
same,z-score,[3],-0.324 (inactive)
same,z-score,[4],1.44 (inactive)
same,cell count,[1],5120
same,cell count,[2],5200
same,cell count,[3],4790
same,cell count,[4],2820
CCCCCCCC/C=C\CCCCCCCC(=O)N[C@@H](CO)C(=O)O,z-score,,0.0618 (inactive)
same,cell count,,5160
NCC(=O)Nc1ccc(-n2nc(C(F)(F)F)cc2-c2ccc3c(ccc4ccccc43)c2)cc1,outcome,library stock 10 mM,inactive; censored for cell count
same,z-score,[1],-0.354 (inactive)
same,z-score,[2],-0.201 (inactive)
same,z-score,[3],4.63 (active)
same,cell count,[1],6120
same,cell count,[2],5230
same,cell count,[3],2710
Cc1nnsc1C(=O)Nc1ccc(-n2nc(C(F)(F)F)cc2C(F)(F)F)cc1,z-score,,0.284 (inactive)
same,cell count,,4970
CCCCCCCCCCCCCCC(=O)NCCO,z-score,[5],-0.0121 (inactive)
same,z-score,[6],0.19 (inactive)
same,z-score,[7],-0.219 (inactive)
same,z-score,[4],0.291 (inactive)
same,cell count,[5],6780
same,cell count,[6],6410
same,cell count,[7],7210
same,cell count,[4],6620
CC(=O)c1cccc(NC(=O)CN2CCc3cc4c(cc3C2)OCCCO4)c1,z-score,[1],0.0242 (inactive)
same,z-score,[2],0.451 (inactive)
same,z-score,[3],-0.169 (inactive)
same,z-score,[4],0.0588 (inactive)
same,cell count,[1],4960
same,cell count,[2],4830
same,cell count,[3],4760
same,cell count,[4],4740
COc1cc2c(NC3CCN(CC4CCCCC4)CC3)nc(N3CCCN(C(C)C)CC3)nc2cc1OCCCN1CCCCC1,outcome,library stock 10 mM,inactive; censored for cell count
same,z-score,[1],-0.365 (inactive)
same,z-score,[2],-0.622 (inactive)
same,z-score,[3],0.193 (inactive)
same,cell count,[1],6230
same,cell count,[2],6560
same,cell count,[3],4370
COc1cc2nc(N3CCCN(C)CC3)nc(NC3CCN(Cc4ccccc4)CC3)c2cc1OC,z-score,,-0.382 (inactive)
same,z-score,[5],-0.481 (inactive)
same,z-score,[6],-0.471 (inactive)
same,z-score,[7],0.298 (inactive)
same,z-score,[4],10.9 (active)
same,cell count,,5260
same,cell count,[5],6510
same,cell count,[6],6560
same,cell count,[7],5890
same,cell count,[4],2180
COc1cc2c(NC3CCN(C(C)C)CC3)nc(C3CCCCC3)nc2cc1OCCCN1CCCC1,z-score,[5],-0.551 (inactive)
same,z-score,[6],-0.34 (inactive)
same,z-score,[7],-0.454 (inactive)
same,z-score,[4],0.796 (inactive)
same,cell count,[5],6710
same,cell count,[6],5680
same,cell count,[7],6450
same,cell count,[4],1730
CCCCCC(=O)CC[C@H]1C(=O)C=C[C@@H]1C/C=C\CCCC(=O)O,z-score,,1.09 (inactive)
same,cell count,,5090
CC(C)(C)OC(=O)N1CCC(OC2CCNCC2)CC1,z-score,[1],0.0198 (inactive)
same,z-score,[2],0.196 (inactive)
same,z-score,[3],0.447 (inactive)
same,z-score,[4],0.428 (inactive)
same,cell count,[1],4690
same,cell count,[2],4710
same,cell count,[3],4640
same,cell count,[4],4420
Cc1cc(CS(=O)(=O)c2ccccc2)cc(OCc2ccc(CN3CCCC3CO)cc2)c1 (stereo unspecified),z-score,[5],-0.0615 (inactive)
same,z-score,[6],-0.164 (inactive)
same,z-score,[7],-0.0708 (inactive)
same,z-score,[4],-0.221 (inactive)
same,cell count,[5],5870
same,cell count,[6],5750
same,cell count,[7],5420
same,cell count,[4],5130
CCCCCCCCCCCCC/C=C/[C@@H](O)[C@H](CO)NC(=O)CCCCC,z-score,,-0.258 (inactive)
same,cell count,,5330
CCOC(=O)NCCCC(=O)NCCc1ccccc1,z-score,[5],-0.07 (inactive)
same,z-score,[6],-0.00876 (inactive)
same,z-score,[7],-0.143 (inactive)
same,z-score,[4],-0.14 (inactive)
same,cell count,[5],5970
same,cell count,[6],5710
same,cell count,[7],5220
same,cell count,[4],5550
CN(C)c1ccc(C(=O)NCCCCCCC(=O)NO)cc1,z-score,,6.25 (active)
same,cell count,,3650
CC(/C=C/C(=O)NO)=C\[C@@H](C)C(=O)c1ccc(N(C)C)cc1,outcome,,inactive; censored for cell count
Cc1ccc(NC(=O)CCCCCC(=O)Nc2ccccc2N)cc1,z-score,,1.29 (inactive)
same,cell count,,4790
CN(C)c1ccc(C(=O)NCCCCCC(=O)NO)cc1,z-score,,0.156 (inactive)
same,cell count,,5320
Cc1ccc(C(=O)NCCCCCC(=O)Nc2ccccc2N)cc1,z-score,[1],0.128 (inactive)
same,z-score,[2],0.271 (inactive)
same,z-score,[3],0.708 (inactive)
same,z-score,[4],4.86 (active)
same,cell count,[1],5180
same,cell count,[2],5260
same,cell count,[3],4840
same,cell count,[4],3070
CCCCC[C@H](O)/C=C/[C@@H]1[C@@H](CCCCCCC(=O)O)[C@H](O)C[C@@H]1O,z-score,,-0.12 (inactive)
same,cell count,,5440
CC(C)CC[C@@H](O)[C@@H](C)C1CCC2C3CC=C4C[C@@H](O)CC[C@]4(C)C3CC[C@@]21C (stereo partly specified),z-score,,-0.379 (inactive)
same,cell count,,5080
COC(=O)CCC[C@H](O)[C@H](O)CO,z-score,,-0.313 (inactive)
same,cell count,,5480
CCCCCC/C=C\CCCC(=O)CC(=O)N[C@H]1CCOC1=O,z-score,,0.196 (inactive)
same,cell count,,5220
CCCCC(C)(C)[C@H](O)/C=C/[C@H]1[C@H](O)CC(=O)[C@@H]1CCCCCCC(=O)O,z-score,,-0.22 (inactive)
same,cell count,,5310
O=C(O)c1cc(C(F)(F)F)ccc1N1CCC(OCc2ccccn2)C1 (stereo unspecified),z-score,[1],-0.188 (inactive)
same,z-score,[2],-0.142 (inactive)
same,z-score,[3],-0.236 (inactive)
same,z-score,[4],-0.254 (inactive)
same,cell count,[1],6080
same,cell count,[2],6070
same,cell count,[3],6240
same,cell count,[4],5970
CCCCC[C@H](O)/C=C/[C@H]1CCC(=O)[C@@H]1C/C=C\CCCC(=O)O,z-score,,0.602 (inactive)
same,cell count,,5430
Cc1c(Cc2ccc3ccccc3n2)c2cc(F)ccc2n1CC(=O)O,z-score,[1],-0.574 (inactive)
same,z-score,[2],-0.436 (inactive)
same,z-score,[3],-0.171 (inactive)
same,z-score,[4],-0.183 (inactive)
same,cell count,[1],6030
same,cell count,[2],6070
same,cell count,[3],6110
same,cell count,[4],5700
Cc1c(-c2ccc(-c3ccccc3F)cc2)nc2ccc(F)cc2c1C(=O)O,outcome,library stock 10 mM,inactive; censored for cell count
same,z-score,[1],-0.011 (inactive)
same,z-score,[2],9.53 (active)
same,z-score,[3],9.71 (active)
same,cell count,[1],5350
same,cell count,[2],2330
same,cell count,[3],1790
CCC(NC(=O)c1c(C)c(-c2ccccc2)nc2ccccc12)c1ccccc1 (stereo unspecified),z-score,[1],-0.542 (inactive)
same,z-score,[2],-0.315 (inactive)
same,z-score,[3],-0.402 (inactive)
same,z-score,[4],-0.409 (inactive)
same,cell count,[1],7010
same,cell count,[2],6770
same,cell count,[3],6520
same,cell count,[4],5870
O=C(O)CCC/C=C/C[C@@H]1[C@@H](CC[C@@H](O)CCc2ccccc2)[C@H](O)C[C@@H]1O,z-score,,-0.13 (inactive)
same,cell count,,5360
Nc1ccccc1NC(=O)CCCCCCC(=O)Nc1ccccc1,z-score,,0.265 (inactive)
same,cell count,,5570
O=C(CCCCCCC(=O)Nc1ccccc1)NO,z-score,,0.328 (inactive)
same,outcome,library stock 10 mM,inactive; censored for cell count
same,z-score,[1],0.428 (inactive)
same,z-score,[2],2.1 (active)
same,z-score,[3],10.2 (active)
same,cell count,,5300
same,cell count,[1],5490
same,cell count,[2],4770
same,cell count,[3],3220
CC(C)(C)C(=O)Nc1ccccc1,z-score,,-0.189 (inactive)
same,cell count,,5010
